In PubChem BioAssay (NCI) one finds growth data, which are given here for 28 compounds.

SMILES strings stand for the structures. Where “and” joins values, the source holds several entries; their conditions need not be identical. Identical values can stand only once. The panel holds about 83,000 compounds, 20% with a hit somewhere; the sample as a whole holds those more often.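 Results are percent growth after 48 hours of single-concentration exposure. 100 means growth as in untreated cells, lower positive values show inhibition; negative values down to -100 show cell death.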 Values without a mark were called inactive. Calls of active or inactive are those of the source. How the source made its calls: active means growth percent below 10; inactive means the rest.

This assay has as its system MDA-MB-468 breast. Kind of assay: NCI-60 one-dose screen, 48 h (100 = growth as untreated, 0 = no growth, -100 = all killed). The following applies: 10 µM unless noted.
As to `COc1ccc(-c2nc3sccn3c2/C=C/C(=O)c2cc(OC)c(OC)c(OC)c2)cc1`, the growth was 53.6%.

`COC(=O)c1ccc2[nH]c(O)c(C(=Nc3ccc(N(C)C(=O)CN4CCN(C)CC4)cc3)c3ccc(CCO)cc3)c2c1`: the growth was 37.7%.

On to `Cc1ccc(-c2c3c(N)nc(-c4ccncc4)nc3nc3c2c(C)nn3-c2ccccc2)cc1`, for which the growth was 43.6%.

For the compound `Nc1nc(N)c2c(n1)NC(c1cccc(Nc3ccnc4cc(C(F)(F)F)ccc34)c1)CC(c1ccccc1)=N2` (stereo not drawn), the growth is 18.5%.

On to `Cn1c2c(cc(S(=O)(=O)c3ccccc3)c1=O)CCc1c-2cnn1-c1cccc(Cl)c1`, for which the growth is 67%.

For the compound `CN1CCN(Cc2ccc(NC(=O)c3cc(C#Cc4cnc(N)c5ncccc45)n(C)n3)cc2C(F)(F)F)CC1`, the growth was 104%.

Take `COc1ccc(-c2nn(Cc3ccccc3)c3c2-c2oncc2CC3)cc1OC`: the growth was 99.9%.

For the compound `CNCC[C@H](Oc1cccc2ccccc12)c1cccs1`, the growth was 82%.

With `Cc1csc(-c2ccc3c(c2)COC3(CCCN(C)C)c2ccc(F)cc2)c1` (stereo not drawn), the growth is 31.1%.

As for `CN1CCN(Cc2ccc(NC(=O)c3cncc(C#Cc4cnc5ccc(O[C@@H]6CCOC6)nn45)c3)cc2C(F)(F)F)CC1`, the growth was -72.6% (active).

As to `O=C(Nc1ccccc1)Nc1ncnc2c1ncn2-c1ccccc1`, the growth is 74.3%.

Take `C=CCn1c(SCC(=O)Nc2ccc(C(=O)/C=C/c3ccc(OC)cc3)cc2)nnc1-c1ccc(OC)c(OC)c1`: the growth was 75%.

Regarding `COc1cc(Nc2c(C#N)cnn3cc(-c4cnn(CC(C)(C)O)c4)cc23)ccc1Cl`, the growth was 65.1%.

`CCCCCc1ccc(S(=O)(=O)Nc2cccc(-c3csc(NCCN4CCN(C)CC4)n3)c2)cc1`: the growth is 87.3%.

With `CCOc1ccc(NC(=O)c2cc(OC)c(OC)c(OC)c2)cc1`, the growth is 8.51% (active).

`O=C1C(Cl)=C(SC2=NCCN2)C(=O)c2ccccc21`: the growth was 0.366% (active).

Consider `COc1ccc(OC)c(-c2nc(SCC(=O)c3ccc(C#N)cc3)[nH]c(=O)c2C#N)c1`, for which the growth is 94.3%.

Regarding `CCn1cc(C(=O)O)c(=O)c2cc(F)c(N3CCN(S(=O)(=O)c4cccc5ccccc45)CC3)cc21`, the growth was 4.79% (active).

Take `Cc1nnc(NC/C=C/c2ccccc2)s1`: the growth was 106% and 92%.

Regarding `CC(=O)Nc1c(I)c(NC(C)=O)c(I)c(C(=O)O)c1I`, the growth was 115%.

For `CC[N+](CC)(CCOCCOCC[N+](CC)(CC)Cc1ccc([N+](=O)[O-])cc1)Cc1ccc([N+](=O)[O-])cc1`, the growth is 97.9%.

`CN1C(=O)N(C)C2C1NC(=S)N2/N=C/C=C/c1ccccc1[N+](=O)[O-]` (stereo not drawn): the growth is 6.39% (active).

For the compound `COC(=O)/C(CCC=C(C)C)=C1\[C@@H](OC(C)=O)C[C@@]2(C)[C@H]1C/C(=N/O)[C@H]1[C@@]3(C)CC/C(=N\O)[C@@H](C)[C@@H]3CC[C@@]12C`, the growth was 96.8%.

Take `CC(O)C(F)(F)C(F)(F)C(F)(F)F` (stereo not drawn): the growth is 96.4%.

For `COc1ccc(-c2csc(NC(=O)c3ccc(Cc4n[nH]c(=O)c5cccnc45)cc3)n2)cc1`, the growth was 64.2%.

On to `Cc1nn(-c2ccccc2)cc1/C=N/Nc1nc(Nc2ccccc2)nc(Nc2ccc(S(N)(=O)=O)cc2)n1`, for which the growth was -37.1% (active).

Take `COC(=O)/C=C1\S/C(=N\NC(=O)c2cc3ccc2/C=C\c2ccc(cc2)/C=C\3)N(Cc2ccccc2)C1=O`: the growth was 21.1%.

Take `Cc1ccc(-c2cc(-c3ccc(C)cc3)nc(NCCNc3ccnc4cc(Cl)ccc34)n2)cc1`: the growth is -93.2% (active).
